According to the supplement of paper PMC7184167:
Structures can show the parent of a compound that is named as a salt.

Tested on: replication-induced senescent mouse newborn dermal fibroblasts (NBF)
Test: relative cell viability of senescent cells (fraction); higher = less killing of senescent cells
Conditions: 1 µM; 3 days
Experimental: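 Replication-induced senescent newborn mouse skin fibroblasts (NBFs) in 24-well plates were treated with a Selleck FDA-approved drug library at 1 µM for 3 days.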

Row | Compound | relative cell viability
1 | C[C@H](CCC(=O)O)[C@H]1CC[C@H]2[C@@H]3[C@@H](O)C[C@@H]4C[C@H](O)CC[C@]4(C)[C@H]3CC[C@]12C [Ursodiol] | 0.448
2 | Cc1[nH]c2ccccc2c1CCNCc1ccc(/C=C/C(=O)NO)cc1 [Panobinostat (LBH589)] | 1.08
3 | C[C@H]1C[C@H]2[C@@H]3CCC4=CC(=O)C=C[C@]4(C)[C@@]3(F)[C@@H](O)C[C@]2(C)[C@@]1(O)C(=O)CO [Betamethasone] | 0.229
4 | CC(C)(C)C(=O)OCOP(=O)(COCCn1cnc2c(N)ncnc21)OCOC(=O)C(C)(C)C [Adefovir Dipivoxil] | 0.924
5 | O=S(=O)(O)CCSSCCS(=O)(=O)O [Dimesna] | 0.736
6 | C[C@@H](c1ncncc1F)[C@](O)(Cn1cncn1)c1ccc(F)cc1F [Voriconazole] | 0.928
7 | Cc1cnc(C(=O)O)c[n+]1[O-] [Acipimox] | 0.938
8 | CCCCC[C@H](O)/C=C/[C@H]1[C@H](O)CC(=O)[C@@H]1CCCCCCC(=O)O [Alprostadil] | 0.875
9 | CO[C@H]1C[C@@H]2CC[C@@H](C)[C@@](O)(O2)C(=O)C(=O)N2CCCC[C@H]2C(=O)O[C@H]([C@H](C)C[C@@H]2CC[C@@H](OC(=O)C(C)(CO)CO)[C@H](OC)C2)CC(=O)[C@H](C)/C=C(\C)[C@@H](O)[C@@H](OC)C(=O)[C@H](C)C[C@H](C)/C=C/C=C/C=C/1C | 0.603
10 | CCOc1ccccc1OCCN[C@H](C)Cc1ccc(OC)c(S(N)(=O)=O)c1 [Tamsulosin hydrochloride] | 1.1
11 | C[C@]12CC[C@@H]3c4ccc(O)cc4C[C@@H](CCCCCCCCC[S+]([O-])CCCC(F)(F)C(F)(F)F)[C@H]3[C@@H]1CC[C@@H]2O (stereo not given in full) [Fulvestrant] | 0.971
12 | O=C(N[C@H](CO)[C@H](O)c1ccc([N+](=O)[O-])cc1)C(Cl)Cl [Chloramphenicol] | 0.706
13 | CCCCC1=NC2(CCCC2)C(=O)N1Cc1ccc(-c2ccccc2-c2nnn[nH]2)cc1 [Irbesartan] | 0.868
14 | CC1(C)O[C@@H]2[C@@H](CO[C@@]3(COS(N)(=O)=O)OC(C)(C)O[C@@H]23)O1 [Topiramate] | 0.921
15 | N#C[C@@H]1C[C@@H]2C[C@@H]2N1C(=O)[C@@H](N)C12CC3CC(CC(O)(C3)C1)C2 [Saxagliptin] | 0.999
16 | CCCc1cc(C(N)=S)ccn1 [Protionamide] | 1.02
17 | C=CC[N+]1([C@H]2C[C@H]3[C@@H]4CC[C@H]5C[C@H](O)[C@@H](N6CCOCC6)C[C@]5(C)[C@H]4CC[C@]3(C)[C@H]2OC(C)=O)CCCC1 [Rocuronium Bromide] | 0.939
18 | C[C@]12CCC(=O)C=C1CC[C@@H]1[C@@H]2[C@@H](O)C[C@@]2(C)[C@H]1CC[C@]2(O)C(=O)CO [Hydrocortisone] | 0.786
19 | CC(C)c1cc(-c2n[nH]c(=O)n2-c2ccc3c(ccn3C)c2)c(O)cc1O [Ganetespib (STA-9090)] | 0.0837
20 | Cc1ccc(C)c(OCCCC(C)(C)C(=O)O)c1 [Gemfibrozil] | 1.02

Row | Compound | relative cell viability
21 | CC(C)(C#N)c1cc(Cn2cncn2)cc(C(C)(C)C#N)c1 [Anastrozole] | 0.993
22 | COc1cc2c(Oc3ccc4[nH]c(C)cc4c3F)ncnc2cc1OCCCN1CCCC1 [Cediranib (AZD2171)] | 0.269
23 | CCN1CCN(C(=O)N[C@@H](C(=O)N[C@@H]2C(=O)N3C(C(=O)O)=C(CSc4nnnn4C)CS[C@H]23)c2ccc(O)cc2)C(=O)C1=O [Cefoperazone] | 1.03
24 | Cc1nc(=O)c2cc(CN(C)c3ccc(C(=O)N[C@@H](CCC(=O)O)C(=O)O)s3)ccc2[nH]1 [Raltitrexed] | 0.916
25 | CC(C(=O)O)c1cccc(C(=O)c2ccccc2)c1 (stereo not given) [Ketoprofen] | 0.757
26 | CC(C)[C@H](N)C(=O)OCCOCn1cnc2c(=O)nc(N)[nH]c21 [Valaciclovir HCl] | 0.909
27 | COc1ccccc1OCC(O)COC(N)=O (stereo not given) [Methocarbamol] | 1.03
28 | CO[C@H]1C[C@@H]2CC[C@@H](C)[C@@](O)(O2)C(=O)C(=O)N2CCCC[C@H]2C(=O)O[C@H]([C@H](C)C[C@@H]2CC[C@@H](OCCO)[C@H](OC)C2)CC(=O)[C@H](C)/C=C(\C)[C@@H](O)[C@@H](OC)C(=O)[C@H](C)C[C@H](C)/C=C/C=C/C=C/1C [Everolimus (RAD001)] | 0.765
29 | CCc1cc(C(N)=S)ccn1 [Ethionamide] | 0.932
30 | Oc1c(Cl)cc(Cl)c2cccnc12 [Chloroxine] | 0.982
31 | COc1cc(Nc2c(C#N)cnc3cc(OCCCN4CCN(C)CC4)c(OC)cc23)c(Cl)cc1Cl [Bosutinib (SKI-606)] | 0.0801
32 | CCN(CC)C(=S)SSC(=S)N(CC)CC [Disulfiram] | 1.13
33 | CCOc1nc2cccc(C(=O)O)c2n1Cc1ccc(-c2ccccc2-c2nnn[nH]2)cc1 [Candesartan] | 1.02
34 | COc1cc([C@@H]2c3cc4c(cc3[C@@H](O[C@@H]3O[C@@H]5CO[C@@H](c6cccs6)O[C@H]5[C@H](O)[C@H]3O)[C@H]3COC(=O)[C@H]23)OCO4)cc(OC)c1O [Teniposide] | 1.08
35 | [I-].[K+] [Potassium Iodide] | 0.937
36 | NCCCCCC(=O)O [(6-)ε-Aminocaproic acid] | 0.983
37 | COc1ccccc1OCC(O)CN1CCN(CC(=O)Nc2c(C)cccc2C)CC1 (stereo not given) [Ranolazine] | 0.994
38 | COC(=O)N[C@H](C(=O)N1CCC[C@H]1c1ncc(-c2ccc(-c3ccc(-c4cnc([C@@H]5CCCN5C(=O)[C@@H](NC(=O)OC)C(C)C)[nH]4)cc3)cc2)[nH]1)C(C)C | 0.545
39 | NS(=O)(=O)c1cc2c(cc1Cl)NC(C(Cl)Cl)NS2(=O)=O (stereo not given) [Trichlormethiazide] | 0.981
40 | Nc1nc(=O)[nH]cc1F [Flucytosine] | 0.996
